Screens (PubChem BioAssay)
SW480 rereplic – DNA re-replication induction in SW480 cells | SW480 DNA re-replication, Hoechst DNA content imaging, 48 h | Potency, µM (doses to about 46.1 µM), inactives show at the highest dose re-replication activation, hits mostly activators | actives 1.8% (n = 340,000); also: potency is read from the fitted curve at half-maximal effect; % of control where 0% means no effect; nearly all actives have a fitted effect of over 55% in size
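Compounds, transferred as 23 nL by pin tool, were incubated with cells for 48 hr; DNA content per nucleus was then quantified by Hoechst staining and fluorescence plate imaging.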
Gal4-VP16 FLuc – Gal4-VP16 reporter inhibition counter-screen; Drosophila S2 Gal4-VP16 UAS-luciferase, luminescence, 20 h; actives 3.5% (n = 310,000); Potency, µM (highest dose often 53.6 µM), without a hit: at the top dose activity, negative = inhibition, actives largely listed as inhibitors;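 also: Gal4-VP16 expression switched on by copper sulfate through the metallothionein promoter; potency is read from the fitted curve at half-maximal effect; % is scaled to controls: 0 for no effect and ±100 for the full control effect; nearly all actives have a fitted effect of over 50% in size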
RORg inh – inhibitors of mouse ROR gamma transcriptional activity; P51450; Drosophila S2 Gal4-RORgamma UAS-luciferase reporter, 20 h; Potency, µM (series often up to 53.6 µM), for inactives: at the highest dose activity change, negative = inhibition, actives largely listed as inhibitors; actives 5.4% (n = 310,000); AID 2551; also: potency is read from the fitted curve at half-maximal effect; % is scaled to controls: 0 for no effect and ±100 for the full control effect; nearly all actives have a fitted effect of over 60% in size
Target sequence (P51450 whole entry, looked up, the tested form may be a part): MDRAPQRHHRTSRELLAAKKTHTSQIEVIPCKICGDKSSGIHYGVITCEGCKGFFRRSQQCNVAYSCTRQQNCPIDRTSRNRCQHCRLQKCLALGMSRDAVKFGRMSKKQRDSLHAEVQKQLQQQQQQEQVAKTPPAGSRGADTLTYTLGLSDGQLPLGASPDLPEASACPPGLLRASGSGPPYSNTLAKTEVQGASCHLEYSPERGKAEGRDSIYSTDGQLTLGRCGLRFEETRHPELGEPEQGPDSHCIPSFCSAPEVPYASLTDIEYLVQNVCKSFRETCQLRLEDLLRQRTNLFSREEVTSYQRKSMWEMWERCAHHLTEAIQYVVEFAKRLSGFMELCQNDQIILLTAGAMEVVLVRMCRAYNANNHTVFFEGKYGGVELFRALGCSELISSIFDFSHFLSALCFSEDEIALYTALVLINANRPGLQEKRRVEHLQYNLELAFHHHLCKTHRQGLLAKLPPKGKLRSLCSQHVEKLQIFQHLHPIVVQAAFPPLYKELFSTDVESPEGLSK
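Schneider cells (Drosophila), stable Gal4 DBD–ROR gamma + UAS-luc; 1 hr cmpd preincubation; Cu2+ induction 700 uM final; 20 hr ambient; luminescence.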
IL1B secr inh – blocks inflammasome-driven IL-1 beta release; actives 4.7% (n = 360,000); THP-1 LPS/ATP IL-1B secretion, AlphaLISA, 16 h; stronger effect = lower value; activity change, % at 57.5 µM; in the data active = activity change below about -50%; inconclusive = mostly about -30% to -49%; also: % is scaled to controls: 0 for no effect and ±100 for the full control effect
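THP-1 cells pretreated 1 hr with compounds (up to 57.5 uM final), then stimulated with LPS (250 ng/mL final) plus ATP (1.25 mM final); secreted IL-1B measured by AlphaLISA after 16 hr, decreased signal indicating inhibition.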
MCF10A rerep – inducers of DNA re-replication in MCF 10A breast cells. MCF 10A DNA re-replication, Hoechst nuclear intensity, 48 h. Potency, µM (titrated, usually from 46.1 µM), inactives show at the top dose activity, positive = re-replication, actives largely listed as activators. actives 2.9% (n = 350,000); also: potency is read from the fitted curve at half-maximal effect; % of control where 0% means no effect; nearly all actives have a fitted effect of over 50% in size
The depositor's hits bear a star. Hits are enriched below; roughly 11% of the tested compounds scored in any of these assays. Unless noted, calls follow the shape of the dose curve; as a rule, active = well fitted curve in the direction sought with a large enough effect; inconclusive = small, poorly fitted or top-dose-only effect, or another doubt; inactive = no such curve, though single readings can be large; an effect the other way counts as inactive or inconclusive.

Results for CSc1nnc(SCC(=O)Nc2ccc3[nH]c(=O)[nH]c3c2)s1 ?
SW480 rereplic: 3.6%; IL1B secr inh: -3.8; MCF10A rerep: 0.3%

How did CC1CCCC(NC(=S)NC(=O)c2ccccc2Br)C1C (stereo unspecified) do in these assays?
SW480 rereplic: inconclusive; Gal4-VP16 FLuc: 5.01µM*; RORg inh: 2.51µM*; IL1B secr inh: 27.0; MCF10A rerep: inconclusive

How did COc1ccc(CCN2CC(C(=O)Nc3ccc(S(C)(=O)=O)cc3)CC2=O)cc1OC (stereo unspecified) do in these assays?
SW480 rereplic: -7.1%; IL1B secr inh: 9.9; MCF10A rerep: -0.3%

What do the screens show for `COC1=C(C(=O)c2ccccc2)C(=O)C2(CC=C(C)C)C[C@H](C(=O)OCC(F)(F)F)C(C)(C)[C@@]1(CC=C(C)C)C2=O` (tested in a mixture with another compound)?
Gal4-VP16 FLuc: -17.7%; RORg inh: 2.9%

Results for O=C(Cn1cnc2c(oc3nc4c(cc32)CCCC4)c1=O)Nc1cccc(Cl)c1 ?
SW480 rereplic: inconclusive; Gal4-VP16 FLuc: -12.2%; RORg inh: -23.5%; IL1B secr inh: 8.4; MCF10A rerep: 18.4µM*

What do the screens show for `S=c1[nH]nc([C@@H]2C[C@H]2c2ccccc2)n1-c1ccccc1Cl`?
SW480 rereplic: -10.3%; Gal4-VP16 FLuc: 10µM*; RORg inh: 1.41µM*; IL1B secr inh: 0.0; MCF10A rerep: -1.4%

What do the screens show for `CCOC(=O)c1cc2sccc2n1CC(=O)N1CCCc2ccccc21`?
SW480 rereplic: 2.0%; Gal4-VP16 FLuc: -2.1%; RORg inh: 9.1%; IL1B secr inh: -50.1*; MCF10A rerep: -6.6%

Results for O=C(Cc1ccc([N+](=O)[O-])cc1)N1N=C(C2CC2)CC1(O)C(F)(F)F (stereo unspecified) ?
SW480 rereplic: -5.8%; Gal4-VP16 FLuc: inconclusive; RORg inh: 15.8µM*; IL1B secr inh: 26.1; MCF10A rerep: inconclusive

What do the screens show for `CC(=O)Nc1ccc(S(=O)(=O)c2ccc(N)cc2)cc1`?
SW480 rereplic: 11.8%; Gal4-VP16 FLuc: 3.9%; RORg inh: 18.5%; IL1B secr inh: 1.4; MCF10A rerep: -13.9%

How did COc1ccc(-c2n(CC(=O)OC3CC(C)CCC3C(C)C)c3ccccc3[n+]2C)cc1 (stereo unspecified) do in these assays?
SW480 rereplic: -37.4%; Gal4-VP16 FLuc: -12.0%; RORg inh: -0.3%; IL1B secr inh: -200.7*; MCF10A rerep: inconclusive

What do the screens show for `CCCOc1ccc(CC(=O)NCc2ccco2)cc1OC`?
SW480 rereplic: 1.9%; Gal4-VP16 FLuc: 4.8%; RORg inh: 11.2µM*; IL1B secr inh: 8.7; MCF10A rerep: -2.5%

What do the screens show for `N#C/C(=C(/O)CSc1n[nH]c(N)n1)c1nc2ccccc2[nH]1`?
SW480 rereplic: -10.4%; Gal4-VP16 FLuc: -2.8%; RORg inh: -34.3%; IL1B secr inh: 24.6; MCF10A rerep: 8.2%

What do the screens show for `CCN(CC)c1ccc(C(=O)NNC(=O)C2CCN(c3ncnc4sc(C)c(C)c34)CC2)cc1`?
IL1B secr inh: -3.9

What do the screens show for `CCC(=O)c1ccc(OCC(=O)Nc2cc(S(=O)(=O)N3CCCCC3)ccc2N2CCN(CC)CC2)cc1`?
SW480 rereplic: inconclusive; IL1B secr inh: -16.0; MCF10A rerep: 21.6%

Results for Cc1cccc(C)c1N(CC(=O)N1CCCC1)S(C)(=O)=O ?
SW480 rereplic: -4.7%; Gal4-VP16 FLuc: -6.5%; RORg inh: -29.7%; IL1B secr inh: 6.4; MCF10A rerep: inconclusive

Results for CCOC(=O)C1=CCN(S(=O)(=O)c2ccc(C)cc2)C1c1cccc(C)c1 (stereo unspecified) ?
IL1B secr inh: 31.1

How did COc1cc(NC(=O)c2sc3nc(C)nc(N4CCOCC4)c3c2C)cc(OC)c1OC do in these assays?
SW480 rereplic: 11.2%; Gal4-VP16 FLuc: inconclusive; RORg inh: 3.7%; IL1B secr inh: inconclusive; MCF10A rerep: 1.9%

How did CCCCC(=O)NC(c1cccs1)c1cc(Cl)c2cccnc2c1O (stereo unspecified) do in these assays?
SW480 rereplic: 24.5%; Gal4-VP16 FLuc: 3.55µM*; RORg inh: 2.51µM*; IL1B secr inh: 50.0; MCF10A rerep: 22.9%

Results for CC(=O)N1CCN(c2ccc(NC(=S)NC(=O)c3ccc(C)c([N+](=O)[O-])c3)cc2)CC1 ?
SW480 rereplic: -28.7%; Gal4-VP16 FLuc: 7.94µM*; RORg inh: inconclusive; IL1B secr inh: -18.5; MCF10A rerep: -4.2%

What do the screens show for `CN1N=C(N)c2cn(C3OC(COP(=O)(O)O)C(O)C3O)c3ncnc1c23` (stereo unspecified)?
SW480 rereplic: 1.3%; IL1B secr inh: 181.2; MCF10A rerep: 4.2%

Results for CC(=O)/C(=N\Nc1ccccc1Cl)Sc1cccc2cccnc12 ?
SW480 rereplic: inconclusive; Gal4-VP16 FLuc: 4.47µM*; RORg inh: 2.82µM*; IL1B secr inh: -16.1; MCF10A rerep: inconclusive

Results for COCCCn1c(=N)c(C(N)=S)cc2c(=O)n3cccc(C)c3nc21 ?
SW480 rereplic: 16.4µM*; IL1B secr inh: -68.2*; MCF10A rerep: inconclusive

What do the screens show for `COc1ccc(N2CCN(CCCn3c(=S)[nH]c4ccccc4c3=O)CC2)cc1`?
SW480 rereplic: 5.2%; Gal4-VP16 FLuc: inconclusive; RORg inh: 6.31µM*; IL1B secr inh: 20.7; MCF10A rerep: 20.7%

What do the screens show for `COc1ccc(N2C(=NC(=O)C3CC3)SC3CS(=O)(=O)CC32)cc1Cl` (stereo unspecified)?
SW480 rereplic: -22.9%; Gal4-VP16 FLuc: 1.3%; RORg inh: -16.1%; IL1B secr inh: -17.9; MCF10A rerep: -1.9%

Results for COc1ccc(C(=O)N(C)Cc2cnn(Cc3ccccc3)c2)cc1S(=O)(=O)N1CCOCC1 ?
SW480 rereplic: 4.11µM*; IL1B secr inh: 5.4; MCF10A rerep: 3.66µM*

Results for CC1(C)OC(=O)C2=C(C[C@@H](C3CCCC3)O[C@H]2c2ccc(Cl)cc2)O1 ?
IL1B secr inh: 17.3

What do the screens show for `C[C@@]12CCC3c4ccc(O)cc4CCC3C1CCC2O` (stereo partly specified)?
Gal4-VP16 FLuc: -5.0%; RORg inh: inconclusive

Results for CCc1ccccc1NC(=O)Nc1cc(F)ccc1F ?
SW480 rereplic: 29.1µM*; Gal4-VP16 FLuc: inconclusive; RORg inh: -33.9%; IL1B secr inh: -6.0; MCF10A rerep: -0.6%

How did S=c1[nH]nc(Cc2noc3ccccc23)n1-c1ccccc1 do in these assays?
SW480 rereplic: -3.9%; Gal4-VP16 FLuc: -5.6%; RORg inh: 10µM*; IL1B secr inh: -19.3; MCF10A rerep: -3.6%
